{
  "source": "PubChem BioAssay AID1508600",
  "about": "(Functional Genomics Laboratory (NCATS/FGL), 2020)",
  "note": "The campaign covered roughly 53,000 sequences. About 3,700 (7%) were called active. The sample as a whole holds a higher share of actives than the screen did. Unmarked numbers belong to inactive results.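 The calls were made as follows: active = gene knockdowns whose robust z-score for IL-1 alpha signal is at least 2 or at most -2, so actives lie on both sides; inactive = the rest.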",
  "data": [
    {"assay": "Components of the Cytosolic LPS Sensing Pathway: Gene Identification via Genome-wide siRNA Screen;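 also: robust z of the log signal after scaling to non-targeting control siRNA wells of the plate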", "details": "RAW264.7 macrophages, IL-1a HTRF, actives lie on both sides, screened at 100 nM (by protocol), cells primed 5 h with Pam3CSK4 first", "summary_of_the_method": "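Using IL-1a HTRF as read-out, the screen measured release from RAW264.7 cells after 48h siRNA knockdown (100 nM), 5 h Pam3CSK4 priming and 24 h cytosolic LipidA. Values were expressed relative to negative-control wells as robust z-scores.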", "values": [
      {"sequence": "GGACUCCGUCAUAUACGAATT against Olfr1102", "z-score": -0.187},
      {"sequence": "CCCACGCUUAGCAAUAUCATT against Get3", "z-score": -1.49},
      {"sequence": "GGUUAUCAGUUGCAUUGUUTT against Gpr37l1", "z-score": 0.809},
      {"sequence": "GAAGCUGUCCAAGUACGAGTT against Atoh7", "z-score": -0.299},
      {"sequence": "GGAGUUCAUUGUUUGGUUGTT against Nat2", "z-score": 0.593},
      {"sequence": "GGAACUUCCUGUUCAGAAATT against Eci3", "z-score": 0.881},
      {"sequence": "GGAGCAGACGAUAUGCAGATT against Copb2", "z-score": 0.559},
      {"sequence": "GGAUACGCUUGUCCCACCATT against Mdm1", "z-score": -0.649},
      {"sequence": "CCCAGGCACUUGUUUACAGTT against Stim2", "z-score": -0.454},
      {"sequence": "GCCGUAUCGAUUCUAUUUCTT against Slc6a17", "z-score": 1.09},
      {"sequence": "CCUAUUAUAGGACAAAGUATT against Efhc2", "z-score": -0.54},
      {"sequence": "GCCUUAGGUUGAUAGGAGGTT against Tas2r110", "z-score": -0.191},
      {"sequence": "GCUUGAUAUAGUAUCCUUUTT against Prpf38b", "z-score": "-2.05 (active)"},
      {"sequence": "GGAACAAGGAAGUUACAGGTT against Olfr30", "z-score": -1.06},
      {"sequence": "CCUAAUGGUUCAGGAUACGTT against Pcdhb5", "z-score": -0.641},
      {"sequence": "CGGUUCUGGGAAUUCUUUGTT against Olfr624", "z-score": "-2.11 (active)"},
      {"sequence": "CGUGUGUGUUAUGAAUCAATT against Tmem161a", "z-score": 0.984},
      {"sequence": "GCUCCACAAGAUGUAAAGGTT against Il21", "z-score": 0.11},
      {"sequence": "CCCUUACAUCCAUCAACUATT against Dcbld2", "z-score": -1.04},
      {"sequence": "GGACCCAGAUGUGACUGAGTT against Svil", "z-score": 0.242},
      {"sequence": "CCUCGAUUAUAGCAAUACUTT against Slc16a14", "z-score": 1.36},
      {"sequence": "GGUGCAGGACCAUUUCCAUTT against Slc10a6", "z-score": "3.25 (active)"},
      {"sequence": "GAAAUGUCCAUCCAAAAGCTT against Sprr2k", "z-score": 0.602},
      {"sequence": "GGAUUAGGAAUCACAGUAGTT against Fam78a", "z-score": 0.675},
      {"sequence": "CCUUAUAGUCCAGUAUUUUTT against Slf2", "z-score": "2.71 (active)"},
      {"sequence": "GGCCAAAAAGGAGGCACCATT against Rps15", "z-score": 0.662},
      {"sequence": "GCAUUUUAAUGCGCCAGUUTT against Atp2c1", "z-score": -0.164},
      {"sequence": "GGGAGCUUUGGAAAUUUUATT against Zbtb3", "z-score": 0.451},
      {"sequence": "CCUCUCCUGCUCUGACAUATT against Olfr933", "z-score": 0.541},
      {"sequence": "GGAAGAGGUCUUUAAUACATT against Kif4", "z-score": "2.86 (active)"},
      {"sequence": "GGUGUUUGGCGAUAAUAAGTT against Zdhhc15", "z-score": -0.237},
      {"sequence": "GGAAAGAAUAGCAGCGUGGTT against Echs1", "z-score": 1.14},
      {"sequence": "GCGAGACAAUUGUUAUUGATT against Zmym2", "z-score": -1.05},
      {"sequence": "GGCCAUGGAAGCUGUUGCUTT against Pgam2", "z-score": -0.264},
      {"sequence": "GGACAGAUGAUGAAGUUGUTT against Hsp90b1", "z-score": "-2.24 (active)"},
      {"sequence": "GGUUCAGUCAAGAAUUGCUTT against Clec4e", "z-score": 1.68},
      {"sequence": "GCUGUCGAUAGAAAAAAUCTT against Scml2", "z-score": 0.566},
      {"sequence": "GGGCAAUUUGUUCGACCCATT against Abca2", "z-score": -0.14},
      {"sequence": "GGGCCUGGAAAACAUUGACTT against Ndufa1", "z-score": -0.316},
      {"sequence": "CCCAGUGUCAUUCAGUAUUTT against Phactr3", "z-score": "2.13 (active)"},
      {"sequence": "CCUUCAACACCAGUUUGGGTT against Olfr1393", "z-score": 0.45},
      {"sequence": "GGACAACUACAUUGUACUGTT against Insr", "z-score": -1.16},
      {"sequence": "CCACAGACUCUUAAUUAGATT against Ap3b1", "z-score": "-2.14 (active)"},
      {"sequence": "GCAAUGUGUGGUAAGUAAATT against Zfp738", "z-score": -0.757},
      {"sequence": "GCUCGGUUAAGAGCCCAUGTT against Pabpn1l", "z-score": "-2.11 (active)"},
      {"sequence": "GCUGACCUAUUCUGAUCCATT against Chchd4", "z-score": -0.223},
      {"sequence": "UCAUCGCAACCAUCCACAGTT against Olfr530", "z-score": 0.464},
      {"sequence": "GGAGAGACCAGAAUGGUAUTT against Fbxw21", "z-score": -1.12},
      {"sequence": "GCGAAUUACUAUGUACCUATT against Sqor", "z-score": 1.75},
      {"sequence": "GAUGGAGAAACUGAAGAAGTT against Olfml2a", "z-score": -0.117},
      {"sequence": "GCAUCUCACUCGUAAAGGUTT against Tmprss11f", "z-score": -0.555},
      {"sequence": "GCAGGAAGUACUCCUAUCCTT against Letm2", "z-score": -0.861},
      {"sequence": "GGAGACAACUGUCAAGCUGTT against Igdcc4", "z-score": -0.0921},
      {"sequence": "GGGACUAUGACAAAACAGCTT against Atad2", "z-score": 0.0122},
      {"sequence": "GGCCCUAGAAAUAAUCUGCTT against Anks4b", "z-score": 0.0338},
      {"sequence": "GGAAAGAAAAACGUAGGCGTT against 4933402J07Rik", "z-score": -1.16},
      {"sequence": "GGACCACGCAAAAGAAUAUTT against Mtss1", "z-score": 0.0212},
      {"sequence": "GGAGAUAUUAUUGUUCAGATT against Cemip2", "z-score": -0.337},
      {"sequence": "CGGCAAUUUGAGUUGAAAATT against Ppp1r2-ps9", "z-score": -0.571},
      {"sequence": "CGAUAUGAAGCGAAAUAUCTT against Pmpca", "z-score": 0.528},
      {"sequence": "GGAUGUGAUGACUCAUUUUTT against Zbtb8os", "z-score": 0.976},
      {"sequence": "GGCCCACGUCCUGUACAUUTT against Tdrd1", "z-score": "3.38 (active)"},
      {"sequence": "GGACUUAAGUACAAAGAUCTT against Sap18", "z-score": 1.46},
      {"sequence": "CCUGUUCUGUUAUCAACGGTT against Plxdc1", "z-score": 0.123},
      {"sequence": "GGAGGAAGAGGAGAAUCUATT against Supt6", "z-score": "-2.57 (active)"},
      {"sequence": "GGGUAUGGCAUAAAUGUCCTT against Zpbp", "z-score": "-2.75 (active)"},
      {"sequence": "GGCCCAAACCUUAAAGUCCTT against Smyd4", "z-score": -0.194},
      {"sequence": "GCGGUCAACUGGAAACUAATT against Dnaja3", "z-score": 0.735},
      {"sequence": "GGCUAAAGACCAGUAUUUGTT against Cdh7", "z-score": "2.47 (active)"}
    ]}
  ]
}
